# Measured values: PubChem BioAssay (NCATS)
# Where “and” joins values, the source holds several entries; their conditions need not be identical. Equal values may be shown once. Inconclusive results are not listed. Calls of active or inactive are those of the source. Calls follow the shape of the dose curve; as a rule, active = well fitted curve in either direction with a large enough effect (not every such curve was filed as active); inconclusive = small, poorly fitted or top-dose-only effect, or another doubt; inactive = flat fitted curve, though single readings scatter.
# Experiment: Stat Signaling Pathway (AID 446)
# Settings: ME-180 SIE beta-lactamase reporter, IL-6 stimulated, 5 h; at 7.69 µM (top of the series)
# Experimental: NCGC Assay Overview: The IL-6/STAT signaling pathway was assayed in ME-180 cervical carcinoma cells by a beta-lactamase reporter gene controlled by a STAT Inducible Element (SIE). This reporter is induced by IL-6 at 40 pM AC50 and inhibited by the pan JAK inhibitor, 2-(1,1-Dimethylethyl)-9-fluoro-3,6-dihydro-7H-benz[h]-imidaz[4,5-f]isoquinolin-7-one, at approximately 10 nM AC50. Plated cells were incubated overnight and on the following day, stimulated with 40 pM IL-6 for 5 hrs. The assay was screened at the AC50 of IL-6 activation to identify both inhibitors and activators of IL-6/STAT signaling.
# NCGC Assay Protocol Summary: Cells were trypsinized, washed in assay medium (AM, OPTI MEM with 0.5% fetal bovine serum, 0.1 mM nonessential amino acids, 1 mM sodium pyruvate, 10mM HEPES pH 7.3, 100U/ml penicillin, and 100 ug/ml streptomycin) and suspended at 6 x 10e5/ml in AM. Approximately […] cells in 5 uL/well was dispensed into 1536 well plates and the cells were incubated overnight at 37 C. 23 nL of compound were delivered by a pin tool and 1 uL of IL-6 (40 pM final concentration in AM) was added. After centrifugation at 1000 rpm for less than a minute, plates were incubated at 37C for 5 hrs. One uL of detector mix (LiveBLAzerTM, Invitrogen) was added, the plates incubated at room temperature for 2.5 hrs, and fluorescence intensity at 460 and 530 nm emission was measured at 405 nm excitation by an Envision (Perkin Elmer) or Safire II (Tecan). Data were normalized by GeneData to the controls for AC90 stimulation (300 pM IL-6) and to AC90 inhibition (125 nM Jak inhibitor, 40 pM IL-6 in AM).
# % is scaled to controls: 0 for no effect and ±100 for the full control effect.
row,Structure (SMILES),"activity, negative = inhibition"
1,CNCCC=C1c2ccccc2CCc2ccccc21,-5.09% (inactive)
2,Cc1cc(N)c2cc(NC(=O)Nc3ccc4nc(C)cc(N)c4c3)ccc2n1,-4.38% (inactive)

# Same assay, conditions: ME-180 SIE beta-lactamase reporter, IL-6 stimulated, 5 h; at 17.2 µM (top of the series)
row,Structure (SMILES),"activity, negative = inhibition"
1,CC(C)(C(=O)c1cccnc1)c1cccnc1,-5.5% (inactive)
2,CCN(CC)C(=O)N1CCN(C)CC1,3.22% (inactive)
3,CC(CCc1ccccc1)NCC(O)c1ccc(O)c(C(N)=O)c1 (stereo not given),9.7% (inactive)
4,CC(=O)OCC(=O)[C@@]12OC(C)(C)O[C@@H]1C[C@H]1[C@@H]3C[C@H](F)C4=CC(=O)C=C[C@]4(C)[C@@]3(F)[C@@H](O)C[C@@]12C,-3.28% (inactive)
5,CCCn1c(=O)[nH]c(=O)c2[nH]cnc21,4.71% (inactive)
6,CCCCC(=O)O[C@]1(C(=O)CO)CC[C@H]2[C@@H]3CCC4=CC(=O)CC[C@]4(C)[C@H]3[C@@H](O)C[C@@]21C,-12.8% (inactive)
7,Nc1nc2ncc(CNc3ccc(C(=O)N[C@@H](CCC(=O)O)C(=O)O)cc3)nc2c(=O)[nH]1,1.24% (inactive)
8,C[C@H](O)C(=O)Nc1c(I)c(C(=O)NC(CO)CO)c(I)c(C(=O)NC(CO)CO)c1I,-2.21% (inactive)
9,CN(C)CCOc1ccccc1Cc1ccccc1,-3.49% (inactive)
10,CCCCOc1ccc(OCCCN2CCOCC2)cc1,-0.87% (inactive) and 12.1% (inactive)
11,CC(O)(P(=O)(O)O)P(=O)(O)O,3.57% (inactive)
12,C1CCc2nnnn2CC1,5.56% (inactive)
13,COc1c2occc2c(OC)c2c(=O)cc(C)oc12,7.57% (inactive) and -1.58% (inactive)
14,Cc1c(N(C)CS(=O)(=O)O)c(=O)n(-c2ccccc2)n1C,-1.51% (inactive)
15,CC(C)NC[C@@H](O)COc1cccc2ccccc12,-2.8% (inactive) and 2.51% (inactive) and -11.2% (inactive)
16,C[C@H]1[C@H](NC(=O)/C(=N/OC(C)(C)C(=O)O)c2csc(N)n2)C(=O)N1S(=O)(=O)O (stereo in doubt),8.78% (inactive)

row,Structure (SMILES),"activity, negative = inhibition"
1,O=C1c2ccccc2C(=O)C1c1ccccc1,3.06% (inactive)
2,CNCCC=C1c2ccccc2CCc2ccccc21,-1.99% (inactive) and -5.78% (inactive)
3,NCCc1ccn[nH]1,4.55% (inactive)
4,CN(C(=O)CN(CCO)CC(=O)N(C)C(C)(C)Cc1ccccc1)C(C)(C)Cc1ccccc1,5.14% (inactive)
5,CC(=O)OCC(=O)[C@@]1(OC(C)=O)[C@@H](C)C[C@H]2[C@@H]3C[C@H](F)C4=CC(=O)C=C[C@]4(C)[C@@]3(F)[C@@H](O)C[C@@]21C,0.432% (inactive)
6,CCN(CCCc1ccccc1)CCCc1ccccc1,13.6% (inactive) and 2.48% (inactive)
7,Oc1cc(O)c2c(c1)O[C@H](c1ccc(O)c(O)c1)[C@H](O)C2,-2.66% (inactive) and 0.865% (inactive)
8,O=C1OC(c2ccc(O)cc2)(c2ccc(O)cc2)c2ccccc21,-16.8% (inactive)
9,CN(C)CCCOc1nn(Cc2ccccc2)c2ccccc12,-8.78% (inactive)
10,CN1CCN(CCCN2c3ccccc3Sc3ccc(S(=O)(=O)N(C)C)cc32)CC1,5.77% (inactive)
11,c1ccc(-c2ccc(C(c3ccccc3)n3ccnc3)cc2)cc1 (stereo not given),-24.4% (inactive)
12,C/C=C(/C(=C/C)c1ccc(O)cc1)c1ccc(O)cc1,-10.4% (inactive)
13,CCCC1O[C@@H]2C[C@H]3[C@@H]4CCC5=CC(=O)C=C[C@]5(C)[C@H]4[C@@H](O)C[C@]3(C)[C@]2(C(=O)CO)O1 (stereo not given in full),-3.6% (inactive)
14,CCCCOc1cc(C(=O)NCCN(CC)CC)c2ccccc2n1,0.235% (inactive) and -1.92% (inactive) and -8.41% (inactive)
15,CC(=O)O[C@H]1C[C@@H]2CC[C@@H]3[C@H](CC[C@@]4(C)[C@H]3C[C@H]([N+]3(C)CCCCC3)[C@@H]4OC(C)=O)[C@@]2(C)C[C@@H]1[N+]1(C)CCCCC1,10.1% (inactive)

# Same assay, conditions: ME-180 (cervical carcinoma) SIE beta-lactamase reporter, IL-6 stimulated, 5 h; at 38 µM (top of the series)
row,Structure (SMILES),"activity, negative = inhibition"
1,CCCn1c(=O)[nH]c(=O)c2[nH]cnc21,-5.28% (inactive)
2,O=C(O)c1cc2cc(Cc3cccnc3)ccc2o1,6.34% (inactive)
3,C1CCc2nnnn2CC1,-9.49% (inactive)
4,CC(C)NC[C@@H](O)COc1cccc2ccccc12,8.52% (inactive) and -21.7% (inactive)
5,CNCCC=C1c2ccccc2CCc2ccccc21,-27.8% (inactive)
6,Oc1cc(O)c2c(c1)O[C@H](c1ccc(O)c(O)c1)[C@H](O)C2,-26.7% (inactive)
7,CN1[C@@H]2CC[C@H]1CC(OC(=O)c1c[nH]c3ccccc13)C2 (stereo not given in full),-14.5% (inactive)
